Reference: article PMC6925144, “A prospective compound screening contest identified broader inhibitors for Sirtuin 1” (Scientific Reports, 2019)
The full ranking holds about 3,200 compounds; the median of “TSA(without NAD+) / Primary screening (TSA) / delta Tm (K)” is about -0.07, and the highest 2% start at about 0.37. For the sample, the highest values were picked, then their nearest neighbours and some compounds at random.

target: NAD-dependent deacetylase Sirtuin 1 (human, UniProt Q96EB6); test: primary screen, delta tm; parameters: single well (n = 1); details: 10 µM
Sequence (Q96EB6 2-747 limits assumed): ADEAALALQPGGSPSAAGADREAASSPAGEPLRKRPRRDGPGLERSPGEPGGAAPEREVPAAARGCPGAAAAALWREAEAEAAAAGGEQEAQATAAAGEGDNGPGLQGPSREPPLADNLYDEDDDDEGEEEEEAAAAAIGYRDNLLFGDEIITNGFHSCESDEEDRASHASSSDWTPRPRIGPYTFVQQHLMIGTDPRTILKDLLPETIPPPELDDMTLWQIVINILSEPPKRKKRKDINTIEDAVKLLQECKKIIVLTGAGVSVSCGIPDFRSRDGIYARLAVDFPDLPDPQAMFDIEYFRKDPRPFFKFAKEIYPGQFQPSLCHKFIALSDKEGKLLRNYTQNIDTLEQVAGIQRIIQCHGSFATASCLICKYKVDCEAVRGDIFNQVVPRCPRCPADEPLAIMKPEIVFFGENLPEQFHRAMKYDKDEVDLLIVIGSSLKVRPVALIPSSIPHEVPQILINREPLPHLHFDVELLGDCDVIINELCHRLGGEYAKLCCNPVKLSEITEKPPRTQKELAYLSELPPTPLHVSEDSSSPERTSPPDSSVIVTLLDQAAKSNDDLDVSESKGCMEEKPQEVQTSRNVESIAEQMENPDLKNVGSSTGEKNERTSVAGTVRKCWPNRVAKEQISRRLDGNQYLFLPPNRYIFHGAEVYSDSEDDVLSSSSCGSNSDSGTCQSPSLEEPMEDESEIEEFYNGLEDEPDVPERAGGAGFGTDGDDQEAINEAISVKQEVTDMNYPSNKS
Procedure: A total of 3,192 compounds extracted from the proposed lists were first screened by thermal shift assay (TSA), which determined a melting temperature shift (ΔTm) of Sirtuin 1 upon the addition of a test compound at a concentration of 10 µM (n = 1) with primary hit criteria of ΔTm > 0.45 K or ΔTm < −1.5 K. Primary hits (48 compounds) were retested in the same assay at three concentrations (5, 10, 20 µM, n = 4) for hit confirmation and for dose-dependency check. Secondary hits (41 compounds) were checked their selectivity for Sirtuin 1 based on counterscreening on unrelated protein targets (bovine carbonic anhydrase (CA) and recombinant SH2 domain of hABL1 kinase (ABL1)) at three different concentrations (5, 10, 20 µM, n = 4), which yielded 38 hit compounds, hereafter referred to as TSA hits. The TSA screening above was conducted in the absence of NAD+.

SMILES | TSA(without NAD+) / Primary screening (TSA) / delta Tm (K)
COc1ccc(NC(=S)NN)cc1OC | 0.37 K
CC(C)CCN1C(=O)c2ccc(C(=O)OCC(=O)NC(C)C34CC5CC(CC(C5)C3)C4)cc2C1=O (stereo not drawn) | 0.48 K
O=C1/C(=C/c2cccc(Br)c2)Oc2cc(O)ccc21 | 0.19 K
Cc1ccc(C(=O)NNC(=O)c2cccc(S(=O)(=O)N(C)c3ccc(C)cc3)c2)cc1 | -0.14 K
CCOc1ccc(CCNC(=O)COC(=O)CNC(=O)C23CC4CC(CC(C4)C2)C3)cc1OCC | 0.03 K
CN(C(=O)Cc1ccc(NC(=O)NCc2ccc(-n3cncn3)nc2)cc1)c1ccccc1 | 0.08 K
O=c1cc(CSc2nnc(-c3ccccc3)o2)c2cc3c(cc2o1)CCC3 | -0.18 K
O=C(CCSc1ncccn1)Nc1c(Cl)cccc1Cl | -0.04 K
Cc1ccc(N(C)S(=O)(=O)c2cccc(C(=O)NNC(=O)c3ccncc3)c2)cc1 | -0.08 K
Cc1sc2nc(CN3CCCC3)nc(N3CCC(C(N)=O)CC3)c2c1C | -0.12 K
Cc1sc(NC(=O)C2CCN(c3ncc(C(F)(F)F)cc3Cl)CC2)c(C(N)=O)c1C | 0.28 K
CN(c1cccc(Cl)c1)S(=O)(=O)c1cccc(C(=O)Nc2sccc2C(N)=O)c1 | 0.18 K
Cc1cc(S(=O)(=O)NCc2ccc(C(N)=O)cc2)sc1Cl | -0.11 K
O=C1/C(=C\c2ccc(Br)cc2)CC/C1=C/c1ccccc1OC(F)F | -0.08 K
CCOC(=O)c1ccc(S(=O)(=O)N2CCC(C(=O)OCC(=O)NCC34CC5CC(CC(C5)C3)C4)CC2)cc1 | -0.13 K
NC(=O)NCc1ccc(C(=O)Nc2nc(-c3c[nH]c(C(N)=O)c3)cs2)cc1 | -0.03 K
Cc1cc2ccccc2n1CC(=O)NCC(Cc1ccccc1)N(C)C (stereo not drawn) | -0.12 K
Cc1ncc(CN2CCC(Nc3ccc4nnnn4n3)C(C)C2)s1 (stereo not drawn) | 0.12 K
Cc1cccc(-n2ccnc2SCC(=O)Nc2ccc(S(=O)(=O)Nc3nccs3)cc2)c1C | 0.08 K
CC(=C/c1ccccc1)/C=N/NC(=O)c1cc(-c2ccc(C)cc2)n[nH]1 | 1.06 K
Cc1ccc(C(=O)Nc2nc3ccc(NS(=O)(=O)c4ccc5c(c4)CCC(=O)N5)cc3s2)s1 | 0.66 K

SMILES | TSA(without NAD+) / Primary screening (TSA) / delta Tm (K)
Cc1ccc([N+](=O)[O-])cc1S(=O)(=O)Nc1ccc(C(=O)OC(C)C(=O)NC23CC4CC(CC(C4)C2)C3)cc1 (stereo not drawn) | 0.86 K
Cc1nc(N2CCC(NC(N)=O)CC2)c2c3c(sc2n1)CCCC3 | -0.03 K
NC1=Nc2nc3ccccc3n2C(c2ccc(-c3ccc(C(=O)O)cc3)o2)N1 (stereo not drawn) | 1.36 K
COc1cccc(C2C(C(=O)c3ccc(Cl)cc3)=C(O)C(=O)N2CCCN2CCOCC2)c1 (stereo not drawn) | -0.12 K
O=C1CCCN1c1cccc(NS(=O)(=O)c2cccc(F)c2)c1 | -0.02 K
CC(OC(=O)c1cccc(S(=O)(=O)NCc2ccccc2)c1)C(=O)NC12CC3CC(CC(C3)C1)C2 (stereo not drawn) | -0.03 K
COc1ccc(N(C)S(=O)(=O)c2cccc(C(=O)Nc3cccc(C#N)c3)c2)cc1 | 0.22 K
Cc1ccc(OCC(O)Cn2c(C(F)(F)F)ccc(C(N)=O)c2=O)cc1 (stereo not drawn) | -0.13 K
Cc1ccc(C(=Nc2c(C)cc(C)cc2C)c2ccc(C)cc2)cc1 | -0.04 K
Cc1nc(N2CCN(c3cccc(C(F)(F)F)c3)CC2)c2c3c(sc2n1)CCC3 | 0.16 K
COc1ccccc1NC(=O)COc1ccc(C(=O)OCC(=O)NC23CC4CC(CC(C4)C2)C3)cc1OC | 0.08 K
O=C1/C(=C/c2cnn(-c3ccccc3)c2)Oc2cc(O)ccc21 | 1.25 K
O=C(NO)c1cccc(C(F)(F)F)c1 | -0.13 K
COc1ccc(C(=O)NCCc2ccc(-c3csc(C)n3)s2)cc1 | 0.07 K
COc1ccc(N2C(=O)/C(=C/NNC(=O)C34CC5CC(CC(C5)C3)C4)c3ccccc3C2=O)cc1 | 0.43 K
COc1cc(NC(C)C(=O)Nc2ccc(C(N)=O)cc2)cc(OC)c1OC (stereo not drawn) | -0.18 K
CC(Nc1ccnc(CC#N)c1)C(=O)N1CCCCC1C (stereo not drawn) | -0.28 K
Cc1cc(N(C)C)n2nc(C(F)(F)F)c(-c3ccccc3)c2n1 | -0.18 K
COc1ccc(NC(=O)c2ccc(NC(=O)COC(=O)C34CC5CC(CC(Br)(C5)C3)C4)cc2)cc1 | 1.08 K
O=C(O)C1CC(=O)N(c2cccc(-c3nc(C4CC4)no3)c2)C1 (stereo not drawn) | 0.03 K
CC(=O)Nc1ccc(NC(=O)c2ccccc2SCC(=O)NC23CC4CC(CC(C4)C2)C3)cc1 | -0.21 K

SMILES | TSA(without NAD+) / Primary screening (TSA) / delta Tm (K)
CCc1c(C)c(C#N)c2nc3ccccc3n2c1Cl | -0.08 K
Cc1ccc(N(C)S(=O)(=O)c2cccc(C(=O)Nc3ccc(C(N)=O)cc3)c2)cc1 | 0.46 K
CN(c1ccccc1)S(=O)(=O)c1cccc(NC(=O)CCCc2c[nH]c3ccccc23)c1 | 0.52 K
CC(=O)Nc1ccc(NC(=O)c2cccc(S(=O)(=O)N(C)c3ccc(C)cc3)c2)cc1 | -0.11 K
O=C(Nc1cccc(S(=O)(=O)N2CCOCC2)c1)c1cccc(S(=O)(=O)N2CCc3ccccc32)c1 | 0.37 K
COc1ccc(N(C)S(=O)(=O)c2cccc(C(=O)Nc3ccc(Cl)cc3)c2)cc1 | 0.36 K
O=C(/C=C/c1ccc(F)cc1)NCCCn1ccc2ccccc21 | 0.08 K
Cc1nnc(CNC(=O)c2cc(-c3ccccc3)nc3c(C(N)=O)ncn23)s1 | -0.04 K
CCCn1c(NC(=O)c2ccc3c(c2)CCC(=O)N3)nc2ccccc21 | 0.12 K
O=C(Nc1cccc(Cn2[nH]c(=O)ccc2=O)c1)c1cccc(Oc2ccccc2)c1 | -0.13 K
O=C(Nc1ccc(OC(F)F)c(Cc2ccccc2)c1)C1=COCCO1 | -0.12 K
CN(c1ccccc1)S(=O)(=O)c1cccc(NC(=O)c2ccc(C(N)=O)cc2)c1 | 0.02 K
Cc1ccc(NC(=O)C(OC(=O)C23CC4CC(CC(O)(C4)C2)C3)c2ccccc2)c([N+](=O)[O-])c1 (stereo not drawn) | 0.07 K
NC(=O)c1cccc(CN2CCCC2c2ccsc2)c1 (stereo not drawn) | -0.08 K
Cc1nc(N2CCC(C(N)=O)CC2)c2c3c(sc2n1)CCC3 | 0.07 K
Cc1noc(C)c1CC(=O)OCc1cn(-c2ccccc2)nc1-c1ccc(Cl)cc1 | 0.22 K
COc1ccc(N(C)S(=O)(=O)c2cccc(C(=O)Nc3ccc(Br)c(C(F)(F)F)c3)c2)cc1 | 0.62 K
Cc1nc2c(C(N)=O)ncn2c(C)c1CCC(=O)Nc1ccc(F)c(C(N)=O)c1 | 0.02 K
Cc1ccc(Nc2nnc(SCC(=O)Nc3cc(C)c(C)cc3[N+](=O)[O-])s2)cc1 | -0.03 K
CCS(=O)(=O)N1CCN(c2ccc(C(N)=O)cc2)CC1 | -0.15 K
COc1ccc(NC(=O)CSc2nnc(Nc3ccc(SC(F)F)cc3)s2)cc1OC | 0.73 K
